Bioassay records deposited in PubChem by several laboratories.
Rows were chosen to be rich in hits. Some 12% of all compounds tested hit in one or more screens of this group.
Calpain2 inh: inhibitors of pig calpain II, primary screen, biochemical, fluorogenic peptide substrate, 1536-well. purified calpain II, 30 min. inhibition, % at 16 µM. 220,000 tested, 0.37% active. AID 1236, 2008;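 active = inhibition above about 50%, limit read from the data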
ROMK mod: ROMK potassium channel modulators, primary screen, cell-based, thallium flux, MLSMR library; ATP-sensitive inward rectifier potassium channel 1 (Homo sapiens), P48048; Tet-inducible ROMK, thallium flux fluorescence; actives lie on both sides; B-score at 10 µM; 130,000 tested, 2% active; AID 1918, 2009;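 active = signal ratio slope over the read window, or its plate-corrected B-score, at least 3 SD from the plate mean, either direction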;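 note: B-score of the F/F0 ratio slope over 7 to 12 s after thallium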
Target sequence (P48048 whole entry, looked up): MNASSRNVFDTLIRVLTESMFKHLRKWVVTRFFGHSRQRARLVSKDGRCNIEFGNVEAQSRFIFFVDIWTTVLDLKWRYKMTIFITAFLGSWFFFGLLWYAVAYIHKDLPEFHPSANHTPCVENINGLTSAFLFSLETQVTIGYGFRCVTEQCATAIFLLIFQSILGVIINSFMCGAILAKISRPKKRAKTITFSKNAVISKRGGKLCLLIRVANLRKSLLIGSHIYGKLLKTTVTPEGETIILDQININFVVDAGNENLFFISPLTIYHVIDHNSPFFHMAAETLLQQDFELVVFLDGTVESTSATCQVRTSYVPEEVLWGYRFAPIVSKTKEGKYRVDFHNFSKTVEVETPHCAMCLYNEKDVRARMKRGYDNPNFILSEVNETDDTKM
Lmaj promast: Leishmania major promastigote growth inhibition, primary screen | Leishmania major promastigotes, resazurin fluorescence viability | inhibition, % at 10 µM | 200,000 tested, 9% active | AID 1063, 2008; in the data active = inhibition above about 50%;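 note: promastigotes grown with compound for 44 hours at 28 °C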
Cl transport mod: KCC2 cotransporter modulators, thallium flux, primary screen, cell-based, HEK293 KCC2, FluoZin-2 fluorescence, MLSMR; AID 1456, 2008; KCC2 cells, thallium flux FluoZin-2 fluorescence; 190,000 tested, 2.2% active; Solute carrier family 12 member 5 (Homo sapiens), Q9H2X9; B-score of Tl+ flux slope (higher = more flux/activation; lower = inhibition) at 10 µM;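 active = thallium flux slope and its plate-corrected score both differing from the plate sample mean at a set confidence after two filtering rounds, in either direction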;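 note: slope of fluorescence scaled to starting intensity during 10 to 20 s after thallium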
WT yeast gro inh: growth inhibition of WT strain, primary screen, mitochondrial fusion inhibitor project, WT and mutant strains, chemical genetic; mitochondrial fusion phenotypic screen; inhibition, % at 10 µM; 190,000 tested, 2.1% active; AID 1362, 2008; in the data active = inhibition above about 58%; tested in S. cerevisiae
* marks the source's active call; other numbers are inactive results; i = inactive; . = no result shown.

SMILES	Calpain2 inh	ROMK mod	Lmaj promast	Cl transport mod	WT yeast gro inh
COc1cc2c(C#N)c(N3CCN(C)CC3)nc(N)c2c(N)n1	i	.	100*	0.28	23
Cc1ccc(-n2nnc(-c3cnc4ccccc4c3)n2)cc1	8	.	3	0.6	4
C/C(=N\NC(=O)c1ccc(F)cc1)c1cccc(NC(=O)c2ccco2)c1	-7	.	67*	-0.48	-1
CCOc1ccc(/C=N/NC(=O)c2ccc(Cn3cc(Br)cn3)o2)cc1	9	-0.28	59*	-0.59	6
S=c1[nH]c2ccc3ccccc3c2[nH]1	-14	0.39	-6	-0.94	57
O=C(NCCN1C(=O)CCC1=O)c1ccncc1	-10	0.0043	10	0.26	-10
Nc1c(S(=O)(=O)c2ccccc2)c2nc3ccccc3nc2n1/N=C/c1cccc(O)c1	-60	.	91*	0.23	-23
O=C(NCCc1nnc2ccc(NCc3ccc(Cl)cc3)nn12)c1ccccc1	57*	0.026	-11	-0.017	2
CCN(CC)CCCNC(=S)N(Cc1cccnc1)Cc1cc2cc(C)ccc2[nH]c1=O	16	-1.7	.	-1.6	.
CN(C)C=Nc1ncc2c3ccccc3n(CCN(C)C)c2c1C#N	-95	0.38	98*	.	2
Cc1cc(C)c2[nH]c(=O)c(CN(Cc3cccs3)C(=S)NCc3ccco3)cc2c1	-40	0	99*	0.97	15
O=C(Nc1cccnc1)c1cccs1	64*	-0.026	-3	-0.3	-11
CCC(c1nnnn1CCc1ccccc1)N1CCN(c2ccc(OC)cc2)CC1 (stereo not drawn)	-14	.	96*	-1.2	18
Cc1ccc(Nc2nc(-c3ccc(S(=O)(=O)N4CCOCC4)cc3)cs2)cc1	.	.	24	-0.39	.
Cc1ccc2nc(SC(C(=O)c3ccccc3)c3ccccc3)nc(C)c2c1 (stereo not drawn)	36	0.37	92*	-0.0079	-8
Cn1nc(-c2ccc(N3CCCCC3)c(NC(=O)c3ccco3)c2)c2ccccc2c1=O	-68	.	56*	.	40
O=C(NCCc1c[nH]c2ccccc12)C1CCN(S(=O)(=O)c2ccccc2F)CC1	-12	-0.83	98*	-2.8	-1
O=[N+]([O-])c1ccc(/C=N/NC(=S)Nc2ccccc2F)o1	14	.	25	28*	24
CC(NCc1cccc(OCc2ccccc2)c1)C(O)c1ccccc1 (stereo not drawn)	16	-2.2	100*	-2.2	44
Cn1cc(CN2CCCC(CO)(Cc3cccc(Cl)c3)C2)cn1 (stereo not drawn)	16	-0.46	81*	1.2	26
Nc1ccc(-c2nc3nc(N)nc(N)c3nc2-c2ccc(N)cc2)cc1	5	.	.	0.69	.
O=C(NCCc1ccccc1)C(=O)NCC(c1ccco1)N1CCOCC1 (stereo not drawn)	24	-0.36	-8	-0.09	3
COC(=O)c1coc(-c2ccc(OC)cc2)c1C(=O)OC	-33	-0.83	5	-0.23	.
Cc1nn(-c2ccccc2)c(N)c1-c1ccccc1	-16	0.41	-7	-0.34	5
Oc1ccccc1/C=N/Nc1cccc2cccnc12	32	.	-5	-0.014	-3
SMILES	Calpain2 inh	ROMK mod	Lmaj promast	Cl transport mod	WT yeast gro inh
Cn1c(=O)c2ncn(CC(=O)N=Nc3c(O)[nH]c4ccccc34)c2n(C)c1=O	21	-0.77	-1	0.33	-8
COc1ccc(N2CCN(c3cc(C)c4ccc(O)cc4n3)CC2)cc1	-92	.	1	-0.21	10
COc1cc(/C=C/c2ccc(O)cc2)cc(OC)c1	17	.	.	0.21	58*
CCOC(=O)CCCNC(=O)COC(=O)[C@@H]1CCCN1S(=O)(=O)c1ccc(Cl)cc1	-9	.	-6	0.53	-21
COc1ccc(C2CC(=O)C3=C(C2)Nc2ncnn2C3c2ccccc2)cc1 (stereo not drawn)	12	-0.25	91*	.	15
CCOC(=O)c1nn(-c2ccccc2)c(=O)cc1SC1CCCCC1	3	1.8	-3	-0.15	9
O=C1/C(=C/c2cccnc2)Oc2cc(OS(=O)(=O)c3ccccc3)ccc21	-106	0.055	57*	.	-18
Cc1ccc(C(=O)N/N=C(/CC(=O)c2cccs2)C(F)(F)F)cc1	-27	.	13	64*	44
O=C(O)c1cc2ccccc2c2cc(Br)ccc12	0	.	.	-1.5	.
COc1ccc(/C=C/C(=O)O)cc1COc1ccccc1C	-30	.	-8	-0.043	5
CC(=O)c1ccc(NC(=O)c2noc(C(C)C)c2[N+](=O)[O-])cc1	95*	1	1	-0.35	-5
CCN(CC)CCn1nc2c3c(cccc3c1=O)-c1ccccc1-2	-50	-0.31	100*	-0.1	25
CC1(C)Cc2ccccc2-c2nnc(SCC(=O)N3CCN(c4ccccc4)CC3)n21	0	-1.8	10	.	61*
CCC(C)C(NC(=O)c1ccc(Cl)cc1)C(=O)Nc1cccnc1 (stereo not drawn)	102*	1.2	14	1.5	-5
COc1cccc2cc(C(C)N(CCCN3CCOCC3)C(=S)Nc3c(C)cccc3C)oc12 (stereo not drawn)	-13	.	53*	-0.65	5
Nc1nn2cc(-c3ccccc3)nc2c2ccccc12	i	1.1	87*	-1.8	44
CC1CCc2cccc3c2N1c1cc(C#N)c(C#N)cc1O3 (stereo not drawn)	-9	-3	11	.	10
Cc1cc(N2CCCN(C)CC2)nc2cc(Cl)ccc12	-40	.	80*	0.27	19
O=C1c2cccc3cccc(c23)C(=O)N1CCN1CCN(C(=S)Nc2ccc(F)cc2)CC1	29	.	59*	-0.0024	-4
Cc1ccccc1N1CCN(C(=S)c2ccccc2)CC1	32	-0.025	57*	-0.039	53
O=C(COC(=O)C(O)C(O)C(=O)OCC(=O)c1ccc(C(F)(F)F)cc1)c1ccc(C(F)(F)F)cc1 (stereo not drawn)	5	0.4	.	0.67	.
NS(=O)(=O)c1ccc(NNC(=O)c2ccc(F)cc2F)cc1	-13	-0.75	.	1.1	.
Cc1c(NC(=O)c2ccc(Br)s2)c(=O)n(-c2ccccc2)n1C	19	-1.5	-2	-0.43	5
COc1ccc(CNc2oc(Cc3cccc4ccccc34)nc2C#N)cc1	19	-0.22	19	-5.2*	-5
O=C(N/N=C/c1ccc(-c2ccc(S(=O)(=O)Nc3ncccn3)cc2)o1)c1cc2ccccc2cc1O	-189	-0.0098	73*	-0.72	-5
SMILES	Calpain2 inh	ROMK mod	Lmaj promast	Cl transport mod	WT yeast gro inh
Cc1cnn(-c2nc(-c3ccccc3)cc(-c3ccccc3)n2)c1	29	1.5	27	-0.49	41
Cc1ccc(-c2nn3c(C)nnc3c3ccccc23)cc1S(=O)(=O)NC(C)c1ccccc1 (stereo not drawn)	-34	.	99*	-0.26	-1
COCCn1c(SCC(=O)c2[nH]c(C)c(C(C)=O)c2C)nc2ccccc21	-49	.	4	0.93	.
COc1ccc(S(=O)(=O)N2CCOC2CNC(=O)C(=O)NCc2cccnc2)cc1C (stereo not drawn)	-10	0.081	.	0.0071	.
Cc1cc(C)c(-n2nnnc2SC(C)C)c(C)c1	16	-0.74	-2	-0.8	4
CC1CC(OCC(O)C[N+]2(C)CCOCC2)CC(C)(C)C1 (stereo not drawn)	9	1.1	-7	-0.32	-2
